The values below come from PubChem BioAssay AID1063 (University of Pittsburgh Molecular Library Screening Center, 2008).

The structures appear in SMILES notation. In all, about 200,000 compounds went through this assay and about 18,000 (9%) were called active. This is one part of a sample in which actives are shown more often than they occur. Unmarked numbers belong to inactive results. No stated cut-off is given here; in the data, active means inhibition above about 50%; inactive means the rest.

Broadly, the inhibition is the change of the read-out against control, counted positive when it falls.

A short description of this experiment: antileishmanial activity against promastigotes – primary screen (AID 1063).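 Further: promastigotes grown with compound for 44 hours at 28 °C.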 Conditions: Leishmania major promastigotes, resazurin fluorescence viability; at 10 µM; stronger effect = higher value. A general note: Alamar Blue is a resazurin reagent that responds to reducing activity.
Take `CN(C)c1nccc(NCc2ccccc2)c1C#N`: the inhibition is -3.1%.

In the case of `CCc1cccc2c(=O)c(C(=O)NCCCOC)c[nH]c12`, the inhibition is -1.23%.

Take `Clc1ccc(CN2CCN(/N=C/c3cccnc3)CC2)cc1`: the inhibition was 8.51%. For `CCn1ccnc1CN(C)Cc1nc(-c2ccc3c(c2)OCO3)no1`, the inhibition is 1.95%.

Regarding `O=[N+]([O-])c1ccccc1/C=N/n1c(COc2ccccc2)n[nH]c1=S`, the inhibition was -4.75%. With `C=C(C)Cn1c(C)cc(C)c(S(=O)(=O)c2ccccc2C)c1=O`, the inhibition was 96% (active).

Turning to `CCCCn1ccnc1C(=O)c1cccc(S(=O)(=O)N2c3ccccc3CC2C)c1` (stereo unspecified), the inhibition was 0.6%. Take `O=C(Nc1ccc(N2CCN(C(=O)C3CC3)CC2)cc1)c1cccs1`: the inhibition is -2.42%. The figure for `Cc1ccc(Oc2cc(NC(=O)CCCn3nc(C)c([N+](=O)[O-])c3C)cc([N+](=O)[O-])c2)cc1` is 98.4% (active); for `COc1cc(/C=N\NC(=O)CNC(=O)c2cccc([N+](=O)[O-])c2)ccc1O` it is 8.51%. Take `COc1ccc(/C=N/NC(=O)Cn2cc(C(F)(F)F)ccc2=O)cc1`: the inhibition was 4.79%. For the compound `O=[N+]([O-])c1cc(S(=O)(=O)N2CCCC2)ccc1NN=C1CCCC1`, the inhibition was 72.8% (active). The same measure for `COc1ccccc1N1CCN(C(=O)c2cc(-c3ccc(Br)cc3)on2)CC1`: -7.17%. For the compound `COc1ccc(C2CC(c3cccs3)=NN2c2ccc(F)cc2)cc1OC` (stereo unspecified), the inhibition was 15.6%.

For the compound `CN(C)CCCCCN(C)Cc1cc2ccccc2o1`, the inhibition is 11.6%. In the case of `COc1ccc2c(CN3CCN(S(=O)(=O)c4cccs4)CC3)cc(=O)oc2c1`, the inhibition was 2.99%.

Take `O=C(NCCc1ccccc1)C1CCN(S(=O)(=O)c2ccc(Br)s2)CC1`: the inhibition is -1.73%. With `COc1ccc(Cl)cc1NC(=O)NC(C)C(C)(C)C` (stereo unspecified), the inhibition was 16.3%.

For the compound `COc1cc(C2C(C(=O)Nc3ccccc3OC)=C(C)Nc3ncnn32)ccc1O` (stereo unspecified), the inhibition is -3.99%. For `O=C(CN1CCCCC1)Nc1ccccc1Cl`, the inhibition is -0.98%. The figure for `COc1ccc(NC(=O)c2cccc(NC(=O)c3ccco3)c2)c(OC)c1` is 99.3% (active).

As to `CN(C)/N=C/c1cn(-c2ccccc2)nc1-c1cccnc1`, the inhibition is 13.5%. `COCC1CCCN(Cc2nc(-c3ccc4c(c3)OCO4)no2)C1` (stereo unspecified): the inhibition was 0.34%. As to `CC(C)N(Cc1ccccc1)C(=O)COC(=O)c1cnccn1`, the inhibition was -4.04%.

`CS(=O)(=O)N(CC(=O)N1CCCC1)Cc1ccccc1`: the inhibition is -5.77%.

Take `CC(C(=O)NC1CCCC1)N(c1ccc(Oc2ccccc2)cc1)S(C)(=O)=O` (stereo unspecified): the inhibition is 29.4%. Consider `O=C(CO/N=C/c1ccccc1OC(F)F)NC1CCCC1`, for which the inhibition was 9.48%. Consider `CC(OC(=O)c1ccccc1OCc1ccc(Cl)cc1)C(N)=O` (stereo unspecified), for which the inhibition is 10.8%. The same measure for `Cc1cccc(C)c1NC(=O)C(c1ccccc1)N1CC(=O)Nc2ccccc21` (stereo unspecified): 57.2% (active); for `O=C(Cc1ccccc1)Nc1cccc(C(=O)N/N=C/c2ccco2)c1`: -0.83%; for `CN(Cc1cc2cc(F)ccc2[nH]1)Cc1nc(-c2cnccn2)no1`: -6.82%. As to `COc1ccc(CCNC(=O)C(=O)NCc2ccccc2C)cc1OC`, the inhibition was -0.59%. As to `O=C(Nc1cccc2ccccc12)N1CCN(Cc2ccc3c(c2)OCO3)CC1`, the inhibition is 24.5%. Regarding `CCn1c(-c2cccnc2Cl)nc2cc(C)c(C)cc21`, the inhibition is 10%.

Take `CCOc1cccc(/C=N/N2C(=O)CSC2=S)c1O`: the inhibition is 2.44%.

`Cc1ccc(C(=O)N2CCN(C3CCCCC3)CC2)s1`: the inhibition was -10.8%.

As to `Cn1c(=O)n(C)c2cc(NS(=O)(=O)c3ccc(F)cc3)ccc21`, the inhibition is 4.59%. Consider `CCOc1ccc(C(=O)NC(=S)Nc2ccc(NC(=O)C(C)C)cc2)cc1[N+](=O)[O-]`, for which the inhibition is -7.33%.

In the case of `CCCn1c(=S)[nH]c2ccc(C(F)(F)F)cc21`, the inhibition is -2.71%.

As to `O=C(COC(=O)/C=C/c1ccc(S(=O)(=O)N2CCCCCC2)cc1)NCc1ccccc1Cl`, the inhibition is 65.4% (active). `Cc1cc(C)cc(C(=O)NCC(=O)OCC(=O)N2CCCCC2)c1`: the inhibition was -9.27%.

On to `Cc1ccc2c(c1)N(CC(=O)N(Cc1ccccn1)Cc1ccco1)C(=O)C(C(C)C)O2` (stereo unspecified), for which the inhibition was 75.7% (active). In the case of `Cc1nn(CC(=O)Nc2ccc3c(c2)OCO3)c(C)c1[N+](=O)[O-]`, the inhibition is 7.29%.

For the compound `CC(C)(C)[C@H]1C=C(C(=O)NCc2ccccc2)O[C@@H](OCc2ccc(CO)cc2)C1`, the inhibition is 20.8%. `O=C(O)CC1S/C(=N\N=C/c2ccccc2O)N(c2ccc(O)cc2)C1=O` (stereo unspecified): the inhibition was -7.61%.

In the case of `Cc1[nH]c2ccccc2c1CCN(Cc1cccs1)C(=S)NC(C)(C)C`, the inhibition was -1.09%. The same measure for `COc1cc(/C=N/n2c(C)n[nH]c2=S)ccc1OCc1ccccc1`: 36.4%; for `O=C1c2ccccc2C2=Nc3ccccc3SC(c3ccccc3F)C12` (stereo unspecified): 98.3% (active).

As for `COC(=O)N/N=C/c1ccc(/C=N/NC(=O)OC)cc1`, the inhibition was -5.23%.

For the compound `c1ccc2c(c1)C(=NC1CCCCC1)NC2=NC1CCCCC1`, the inhibition is 100% (active). As for `O=C(CN1C(=O)/C(=C\c2ccccc2F)SC1=S)Nc1nc2ccccc2s1`, the inhibition was -3.34%.

For the compound `COc1ccc(Nc2cc(C)nc(-n3nc(C)cc3C)n2)cc1`, the inhibition is 28.9%. As for `COCc1ccc(C(=O)N2CCc3c([nH]c4ccccc34)C2c2ccccn2)s1` (stereo unspecified), the inhibition was 13.5%. With `COc1cc(/C=C/C(=O)N2c3ccccc3Sc3ccc(C(F)(F)F)cc32)cc(OC)c1OC`, the inhibition was 81.2% (active). On to `CCN(CC)P(=O)(Nc1ccc(SC(F)F)cc1)c1ccc(N(C)C)cc1NC(=O)c1ccco1` (stereo unspecified), for which the inhibition was 85.2% (active). For `CC(=O)NCCC(=O)Nc1cc(S(=O)(=O)N2CCOCC2)ccc1N1CCOCC1`, the inhibition is 0.47%. `O=C(O)c1ccc(N/N=C/c2cn(-c3ccccc3)nc2-c2cccs2)cc1`: the inhibition was 46.2%. For `CCOc1ccccc1C1CC(c2ccccc2)Nc2nc(N)nn21` (stereo unspecified), the inhibition was -1.13%. The figure for `CCOC(=O)C1CCCN(C(=O)c2sc3nc(C)nc(N4CCOCC4)c3c2C)C1` (stereo unspecified) is -2.76%. Consider `N#Cc1ccc(C(c2nnnn2CCc2ccccc2)N2CCCCCC2)cc1` (stereo unspecified), for which the inhibition is 16.3%.

`Cc1cc(F)ccc1S(=O)(=O)Nc1ncnc2scc(-c3ccc(F)cc3)c12`: the inhibition is 64.1% (active).
